From the antibiotic and cytotoxicity screens of Wong et al. (2023)
Screen size: about 39,000 compounds; about 3,300 (8.5%) were called active. The full list was thinned out, with actives kept by preference.

These compounds were tested on HepG2 (assay: cytotoxicity call (relative viability < 0.9)). Conditions: 10 µM.
In the case of `Cc1ccc(S(=O)(=O)N(C)C[C@@H]2Oc3cc(C#Cc4ccccc4)ccc3S(=O)(=O)N([C@@H](C)CO)C[C@H]2C)cc1`, the cytotoxicity call is reported as “inactive”.
`C[C@H]1CCCCO[C@H](CN(C)Cc2ccc(Cl)c(Cl)c2)[C@@H](C)CN([C@@H](C)CO)C(=O)c2cc(NC(=O)c3ccccc3)ccc2O1` was tested, and the cytotoxicity call was “inactive”.
For `COc1ccc(C(=O)Nc2ccc(CN3C(=O)[C@]4(O[C@H](CC(=O)N(CCO)Cc5ccccc5)[C@@H]([Si](C)(C)c5ccc(OC)cc5)[C@@H]4C)c4ccccc43)cc2)cc1`, the cytotoxicity call was “inactive”.
In the case of `COc1cccc(NC(=O)N(C)C[C@@H]2Oc3ncc(C#Cc4ccncc4)cc3C(=O)N([C@H](C)CO)C[C@@H]2C)c1`, the cytotoxicity call is reported as “inactive”.
With `C[C@@H]1CCCCO[C@@H](CN(C)C(=O)Nc2ccccc2)[C@H](C)CN([C@H](C)CO)C(=O)c2cc(NC(=O)Nc3ccc(C(F)(F)F)cc3)ccc2O1` the cytotoxicity call was “inactive”.
For `CC(C)NC(=O)N[C@@H]1C=C[C@@H](CC(=O)NCCCN(C)C)O[C@@H]1CO`, the cytotoxicity call was “inactive”.
`C[C@H]1CN([C@@H](C)CO)C(=O)c2cc(NS(C)(=O)=O)ccc2O[C@@H]1CN(C)S(=O)(=O)c1ccccc1` was tested, and the cytotoxicity call was “inactive”.
`C[C@@H]1CN([C@@H](C)CO)C(=O)c2cc(NC(=O)Nc3ccc(C(F)(F)F)cc3)ccc2O[C@@H](C)CCCCO[C@H]1CN(C)Cc1ccncc1` was tested, and the cytotoxicity call was “inactive”.
In the case of `C[C@@H]1CN([C@H](C)CO)C(=O)c2cc(N(C)C)ccc2O[C@@H](C)CCCCO[C@@H]1CN(C)C(=O)Nc1ccc(C(F)(F)F)cc1`, the cytotoxicity call is reported as “inactive”.
`O=C(C[C@H]1C=C[C@H](NC(=O)C2CC2)[C@@H](CO)O1)NCCCN1CCOCC1` was tested, and the cytotoxicity call was “inactive”.
With `CCCCCCCCCCCCCCCC(=O)OC[C@H](NC(=O)C(Cl)Cl)[C@H](O)c1ccc([N+](=O)[O-])cc1` the cytotoxicity call was “inactive”.
`COC1=C(OC)C(=O)C(C/C=C(\C)CC/C=C(\C)CC/C=C(\C)CC/C=C(\C)CC/C=C(\C)CC/C=C(\C)CC/C=C(\C)CC/C=C(\C)CC/C=C(\C)CCC=C(C)C)=C(C)C1=O` was tested, and the cytotoxicity call was “inactive”.
With `Cc1noc(C)c1S(=O)(=O)Nc1ccc2c(c1)C(=O)N([C@@H](C)CO)C[C@H](C)[C@H](CN(C)S(=O)(=O)c1ccccc1)O2` the cytotoxicity call was “inactive”.
In the case of `COc1ccccc1C#Cc1ccc2c(c1)O[C@@H](CN(C)C(C)=O)[C@@H](C)CN([C@@H](C)CO)S2(=O)=O`, the cytotoxicity call is reported as “inactive”.
With `c1ccc2c([C@@H]3CCCN3)cccc2c1` the cytotoxicity call was “inactive”.
With `NCCC(=O)N1c2ccccc2Sc2ccccc21` the cytotoxicity call was “inactive”.
In the case of `C[C@H](CO)N1C[C@H](C)[C@@H](CN(C)C(=O)Nc2cccc(Cl)c2Cl)OCc2ccccc2-c2c(n(C)c3ccccc23)C1=O`, the cytotoxicity call is reported as “active”.
For `C[C@@H]1CN([C@@H](C)CO)C(=O)c2cc(NC(=O)CCN3CCOCC3)ccc2O[C@@H]1CN(C)C(=O)Nc1ccc2c(c1)OCO2`, the cytotoxicity call was “active”.
`C[C@H]1CN([C@@H](C)CO)C(=O)c2cccc(NC(=O)Nc3ccc(C(F)(F)F)cc3)c2O[C@@H]1CN(C)Cc1ccc(C(=O)Nc2ccccc2N)cc1` was tested, and the cytotoxicity call was “inactive”.
`C[C@H](CO)N1C[C@H](C)[C@@H](CN(C)Cc2ccc(C(F)(F)F)cc2)Oc2ccc(NC(=O)Nc3cccc4ccccc34)cc2CC1=O` was tested, and the cytotoxicity call was “inactive”.
For `Cc1ccc(S(=O)(=O)N(C)C[C@@H]2Oc3ccc(NC(=O)C4CC4)cc3CC(=O)N([C@@H](C)CO)C[C@@H]2C)cc1`, the cytotoxicity call was “active”.
For `CN(C)c1ncnc2c1ncn2[C@H]1O[C@@H](CO)[C@@H](N)[C@@H]1O`, the cytotoxicity call was “active”.
`COc1ccc(CN(C)C[C@H]2OCCCC[C@@H](C)Oc3ccc(NS(=O)(=O)c4ccc(Cl)cc4)cc3C(=O)N([C@@H](C)CO)C[C@@H]2C)cc1` was tested, and the cytotoxicity call was “inactive”.
With `C[C@@H]1CN([C@H](C)CO)C(=O)c2cc(NS(C)(=O)=O)ccc2O[C@@H]1CN(C)S(=O)(=O)c1ccc(F)cc1` the cytotoxicity call was “inactive”.
In the case of `CN(C)CCCNC(=O)C[C@@H]1CC[C@H]2[C@@H](COc3ccc(NC(=O)c4cccc(F)c4)cc3C(=O)N2C)O1`, the cytotoxicity call is reported as “inactive”.
In the case of `CSc1nc(C)nc2ccccc12`, the cytotoxicity call is reported as “inactive”.
For `O=C(CN1CCOCC1)N[C@@H]1CC[C@H](CCn2cc(C3CCCC3)nn2)O[C@@H]1CO`, the cytotoxicity call was “inactive”.
For `C[C@@H]1CN([C@@H](C)CO)C(=O)c2cc(NC(=O)Nc3cccc4ccccc34)ccc2O[C@@H](C)CCCCO[C@@H]1CN(C)CC1CCCCC1`, the cytotoxicity call was “active”.
With `CC(=O)OC[C@H]1O[C@H](C/C=N/O[C@H](C)c2cn([C@@H]3COC[C@H]3O)nn2)C=C[C@@H]1OC(C)=O` the cytotoxicity call was “inactive”.
`C[C@@H]1CN([C@H](C)CO)C(=O)c2cc(NS(=O)(=O)c3cccs3)ccc2O[C@@H](C)CCCCO[C@H]1CN(C)Cc1ccc(C(F)(F)F)cc1` was tested, and the cytotoxicity call was “active”.
For `COc1ccc(COC[C@]23N=C4SCCCN4[C@H](c4ccccc4O2)[C@H]3CO[Si](C)(C)C(C)(C)C)cc1`, the cytotoxicity call was “active”.
`C[C@@H]1CN([C@H](C)CO)C(=O)c2cc(NC(=O)c3ccncc3)ccc2O[C@H]1CN(C)Cc1ccc(C(=O)O)cc1` was tested, and the cytotoxicity call was “inactive”.
`C[C@@H]1CN([C@@H](C)CO)C(=O)c2cccc(NC(=O)c3nc4ccccc4s3)c2O[C@H]1CN(C)C(=O)Nc1ccc(C(F)(F)F)cc1` was tested, and the cytotoxicity call was “active”.
With `O=C(C[C@@H]1C=C[C@@H](NC(=O)c2ccncc2)[C@@H](CO)O1)NCc1ccncn1` the cytotoxicity call was “inactive”.
In the case of `C[C@H](CO)N1C[C@H](C)[C@@H](CN(C)Cc2ccc(C(=O)Nc3ccccc3N)cc2)Oc2ccc(NC(=O)Nc3ccc(C(F)(F)F)cc3)cc2C1=O`, the cytotoxicity call is reported as “inactive”.
`COc1ccc(S(=O)(=O)N(C)C[C@@H]2Oc3c(NC(=O)c4ccncc4)cccc3C(=O)N([C@@H](C)CO)C[C@@H]2C)cc1` was tested, and the cytotoxicity call was “inactive”.
For `O=C1CN(S(=O)(=O)Cc2ccccc2)C[C@@H]2[C@@H](c3ccc(C#Cc4ccc(F)cc4)cc3)[C@H](CO)N12`, the cytotoxicity call was “active”.
With `O=S(=O)(NCCCCN(C/C=C/c1ccc(F)cc1)C/C=C/c1ccc(F)cc1)c1cccc2cnccc12` the cytotoxicity call was “active”.
In the case of `Cc1noc(C)c1S(=O)(=O)Nc1cccc2c1O[C@H](CN(C)Cc1ccncc1)[C@H](C)CN([C@@H](C)CO)C2=O`, the cytotoxicity call is reported as “inactive”.
`Cc1ccc(S(=O)(=O)N(C)C[C@@H]2Oc3ccc(NS(C)(=O)=O)cc3C(=O)N([C@@H](C)CO)C[C@H]2C)cc1` was tested, and the cytotoxicity call was “inactive”.
In the case of `C[C@@H]1CN([C@H](C)CO)C(=O)c2cc(NC(=O)Nc3ccc(C(F)(F)F)cc3)ccc2O[C@@H]1CN(C)Cc1ccccc1`, the cytotoxicity call is reported as “active”.
In the case of `C[C@@H]1CCCCO[C@@H](CN(C)C(=O)Nc2cccc3ccccc23)[C@@H](C)CN([C@H](C)CO)C(=O)c2cc(NS(=O)(=O)c3ccc(F)cc3)ccc2O1`, the cytotoxicity call is reported as “inactive”.
With `C[C@@H]1COCCS(=O)(=O)N1C` the cytotoxicity call was “inactive”.
In the case of `C[C@@H]1CN([C@@H](C)CO)C(=O)c2cc(NS(=O)(=O)c3ccc(Cl)cc3)ccc2O[C@@H](C)CCCCO[C@@H]1CN(C)CC1CCCCC1`, the cytotoxicity call is reported as “inactive”.
With `C[C@@H]1CN([C@@H](C)CO)C(=O)c2cc(NC(=O)Cn3cnnn3)ccc2O[C@@H]1CN(C)S(C)(=O)=O` the cytotoxicity call was “inactive”.
For `C[C@@H]1CN([C@H](C)CO)S(=O)(=O)c2ccc(C#CCN(C)C)cc2O[C@H]1CN(C)C(=O)CN(C)C`, the cytotoxicity call was “inactive”.
In the case of `C[C@H](CO)N1C[C@H](C)[C@H](CN(C)CC2CCCCC2)Oc2c(NC(=O)CCCCCC(=O)Nc3ccccc3N)cccc2C1=O`, the cytotoxicity call is reported as “inactive”.
For `COc1ccccc1S(=O)(=O)N[C@H]1C=C[C@H](CC(=O)N2CCN(C)CC2)O[C@H]1CO`, the cytotoxicity call was “inactive”.
With `C[C@@H]1CN([C@H](C)CO)C(=O)c2cc(-c3cccnc3)cnc2O[C@@H]1CN(C)Cc1ccc(Oc2ccccc2)cc1` the cytotoxicity call was “inactive”.
For `CCS(=O)(=O)Nc1ccc2c(c1)C(=O)N(C)C[C@H](OC)[C@@H](C)CN(C(=O)c1ccc3c(c1)OCO3)[C@@H](C)CO2`, the cytotoxicity call was “inactive”.
For `O=c1nc(C(F)(F)F)[nH]c2nc[nH]c12`, the cytotoxicity call was “inactive”.
With `C[C@@H]1CN([C@H](C)CO)C(=O)c2cccc(NC(=O)Nc3cccc4ccccc34)c2O[C@@H]1CN(C)S(=O)(=O)c1cccs1` the cytotoxicity call was “active”.
With `Nc1ccc(O)cc1` the cytotoxicity call was “active”.
In the case of `CC(C)NC(=O)N(C)C[C@H]1Oc2ccc(NC(=O)CCC(F)(F)F)cc2CC(=O)N([C@H](C)CO)C[C@H]1C`, the cytotoxicity call is reported as “inactive”.
`COc1ccc(S(=O)(=O)Nc2ccc3c(c2)C(=O)N([C@@H](C)CO)C[C@H](C)[C@@H](CN(C)CC2CCCCC2)OCCCC[C@H](C)O3)cc1` was tested, and the cytotoxicity call was “inactive”.
`C[C@@H]1CN([C@@H](C)CO)C(=O)Cc2cc(NC(=O)Nc3ccccc3)ccc2O[C@H]1CN(C)C(=O)Nc1ccc(C(F)(F)F)cc1` was tested, and the cytotoxicity call was “inactive”.
With `C[C@@H]1CCCCO[C@@H](CN(C)S(=O)(=O)c2cccs2)[C@@H](C)CN([C@H](C)CO)C(=O)c2cc(NS(=O)(=O)c3ccc(Cl)cc3)ccc2O1` the cytotoxicity call was “inactive”.
In the case of `Cn1cnc(S(=O)(=O)N2C[C@@H](O)COC[C@H]3O[C@@H](CC(=O)NCc4cc(F)cc(F)c4)CC[C@@H]32)c1`, the cytotoxicity call is reported as “inactive”.
With `O=C(O)c1cc(O)c2c(O)c3c(O[C@H]4O[C@H](CO)[C@@H](O)[C@H](O)[C@H]4O)cccc3c(-c3c4cc(C(=O)O)cc(O)c4c(O)c4c(O[C@H]5O[C@H](CO)[C@@H](O)[C@H](O)[C@H]5O)cccc34)c2c1` the cytotoxicity call was “active”.
With `COCC(=O)N1C[C@H](C)[C@@H](OC)CN(C)C(=O)c2ccc(NC(=O)c3ccc(F)cc3)cc2OC[C@H]1C` the cytotoxicity call was “inactive”.
For `Cc1ccc(S(=O)(=O)Nc2cccc3c2O[C@H](CN(C)S(C)(=O)=O)[C@@H](C)CN([C@H](C)CO)C3=O)cc1`, the cytotoxicity call was “inactive”.
`COc1ccc2c3c([nH]c2c1)[C@@H](CO)N(C[C@]13CCN(CC1)S(=O)(=O)C)C(=O)Nc1ccc(cc1)F` was tested, and the cytotoxicity call was “inactive”.
In the case of `C[C@@H]1CN([C@H](C)CO)C(=O)c2cc(NC(=O)C3CCCCC3)ccc2O[C@@H](C)CCCCO[C@H]1CN(C)S(=O)(=O)c1ccc(Cl)cc1`, the cytotoxicity call is reported as “inactive”.
